According to PubChem BioAssay (NCI):
The panel holds about 83,000 compounds, 20% with a hit somewhere; the sample as a whole holds those more often.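 In brief: 96-well plates, 48 h treatment, single concentration, percent growth endpoint.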 Active and inactive are the calls of the source. Rule for the calls: active = growth percent below 10; inactive = the rest.

The compounds below were run on HCC-2998 colon (assay: NCI-60 one-dose screen, 48 h (100 = growth as untreated, 0 = no growth, -100 = all killed)). Settings: 10 µM unless noted.
In the case of `O=C1Cc2c([nH]c3ccc([N+](=O)[O-])cc23)-c2ccccc2N1`, the growth is reported as -34.5% (active). With `Cc1ccccc1CNc1ncnc2[nH]ncc12` the growth was 105% (inactive). For `COc1ccc(OC)c(Nc2nc(-c3c(C)nc4sccn34)cs2)c1`, the growth was 91.3% (inactive). For `COc1cc2c(cc1OC)C(=O)OC2`, the growth was 118% (inactive). For `CN=C1C=C/C(=N/N=c2/ccn(O)cc2C)C=C1C`, the growth was 91.7% (inactive). `Cc1nc2ccc(Nc3nc(N4CCOCC4)nc(N4CCN(C)CC4)n3)cc2n1Cc1ccccc1` was tested, and the growth was 96.3% (inactive). For `CC(C)=CCC[C@H](C)c1ccc(C)c2c1OCN(CCO)C2`, the growth was 84.4% (inactive). For `COc1ccc(NC(=O)c2ccc(C(F)(F)F)nc2Nc2ccc(Cl)cc2C)cc1Cl`, the growth was 16.7% (inactive). For `O=C(NCCNC(=O)c1cc(S(=O)(=O)NCCc2ccccc2)c(O)c(O)c1O)c1cc(S(=O)(=O)NCCc2ccccc2)c(O)c(O)c1O`, the growth was 38.6% (inactive). In the case of `Cc1ccc(NC(=O)Cn2nncc2CN2C(=O)CSC2=O)cc1C`, the growth is reported as 92.5% (inactive). `Brc1ccccc1Cn1c(-c2cncs2)nc2ccccc21` was tested, and the growth was 92% (inactive). In the case of `COc1cccc(Cn2c(-c3nonc3NC(C)=O)nc3ccccc32)c1`, the growth is reported as 49.3% (inactive). `CN1CCN(Cc2ccc(NC(=O)c3cccc(C#Cc4cnc(N)c5ncccc45)c3F)cc2C(F)(F)F)CC1` was tested, and the growth was 67.3% (inactive). In the case of `O=C(Oc1c(Cl)c(Cl)c(Cl)c(Cl)c1Cl)C1CCCN1C(=O)OCc1ccccc1` (stereo not drawn), the growth is reported as 49.1% (inactive). With `Clc1ccc(Nc2ncnc3c2sc2ncccc23)cc1` the growth was 61.9% (inactive). In the case of `COc1ccc(/C=C/C(=O)c2ccc(NC(=O)CSc3nnc(-c4ccc(OC)cc4)n3-c3ccccc3)cc2)cc1`, the growth is reported as 104% (inactive). `CCCCNCCC(O)c1cc2ccc(C(F)(F)F)cc2c2cc(C(F)(F)F)ccc12` (stereo not drawn) was tested, and the growth was -78.5% (active). `Cc1ccc(N2C3c4ccccc4N(S(=O)(=O)c4ccc(C)cc4)C2c2ccccc2N3S(=O)(=O)c2ccc(C)cc2)cc1` was tested, and the growth was 115% (inactive). For `Cc1ccc(C2CC(c3cccs3)=NN2c2ccc(S(N)(=O)=O)cc2)s1` (stereo not drawn), the growth was 103% (inactive). With `O=C(Nc1ccc(OS(=O)(=O)c2ccc(F)cc2)cc1)C12CC3CC(CC(C3)C1)C2` the growth was 40.6% (inactive). `CCCCCc1c(C)[nH]c(/C=C2\N=C(c3ccc[nH]3)C=C2CC)c1C` was tested, and the growth was -90.4% (active). In the case of `CC(COC(=O)c1ccccc1)N1CC2CCC(C1)O2` (stereo not drawn), the growth is reported as 110% (inactive). For `Cc1cc(C)c(C#N)c(SCC(=O)c2sc3c(C#N)c(C)cc(C)[n+]3c2[O-])n1`, the growth was 15.8% (inactive). With `COc1ccc(-c2nc(-c3ccccc3OCc3ccccc3OC)nc(C)c2C(C)=O)cc1` the growth was 86.2% (inactive). `COc1c(-c2cc(-c3ccc(C)o3)[nH]c(=O)n2)c(O)cc2occc12` was tested, and the growth was 92.1% (inactive). `Cc1cc(NC(=O)C2c3ccccc3C(=O)N(CC(C)C)C2c2cccs2)no1` (stereo not drawn) was tested, and the growth was -45.5% (active). With `OC(c1cc2c(Cl)cc(Cl)cc2c2cc(C(F)(F)F)ccc12)C1CCCCN1` (stereo not drawn) the growth was -73.5% (active). For `Cc1nc2ccc(Nc3nc(Cl)nc(N4CCOCC4)n3)cc2n1Cc1ccccc1`, the growth was 0.667% (active). `O=C(CS)OCC(COC(=O)CS)(COC(=O)CS)COC(=O)CS` was tested, and the growth was 92.2% (inactive). For `C=CCN(CCOC(=O)c1ccc([N+](=O)[O-])cc1)CCOC(=O)c1ccc([N+](=O)[O-])cc1`, the growth was 105% (inactive). `CCN1CCN(Cc2ccc(NC(=O)c3nc4ccc5[nH]ncc5c4c4c3CCCC4)cc2C(F)(F)F)CC1` was tested, and the growth was -58.1% (active). With `CN(C)c1ccc(N2Cc3ccccc3OC3=C2C(=O)c2c(O)ccc(O)c2C3=O)cn1` the growth was -75.2% (active). With `CCCc1n(Cc2ccc3ccccc3n2)cc[n+]1Cc1ccc2ccccc2c1` the growth was 12.5% (inactive). `COc1cc(-c2csc(NC(=O)Nc3cccc(C(F)(F)F)c3)n2)cc(OC)c1OC` was tested, and the growth was 81.1% (inactive). In the case of `COc1ccc2[nH]c(C(=O)OCc3ccc4c(Br)cc(Br)c(O)c4n3)cc2c1`, the growth is reported as -77.7% (active). For `Cc1cc(C)cc(CCCCCCCCCCCCCCCCCC(=O)O)c1`, the growth was 102% (inactive). For `CS(=O)(=O)Nc1cc(-c2cc3ncc(C#N)c(Nc4ccc(Oc5ccccc5)c(Cl)c4)c3s2)cnc1Cl`, the growth was 64.5% (inactive). `CCn1c(CN2CCN(Cc3ccccc3)CC2)nc2cc(NC(=O)c3cccs3)ccc21` was tested, and the growth was -88.9% (active).
